In the library only some 14% were active in any assay of this set; here they are far more common.
Shiga inhibitor: Shiga toxin inhibition. Vero cells, Shiga toxin protein synthesis inhibition reporter. inhibition, % at 38.7 µM. 290,000 tested, 9.2% active; in the data active = inhibition mostly above about 28%, no sharp cut-off; inactive = mostly below about 43%
LmPK inhibitor: inhibitors of Leishmania mexicana pyruvate kinase; Q27686; purified LmPK, Kinase-Glo ATP luminescence, 1 h; Potency, µM (doses to about 57.5 µM), usual class: inhibitors; 290,000 tested, 0.37% active
Target sequence (Q27686 whole entry, looked up): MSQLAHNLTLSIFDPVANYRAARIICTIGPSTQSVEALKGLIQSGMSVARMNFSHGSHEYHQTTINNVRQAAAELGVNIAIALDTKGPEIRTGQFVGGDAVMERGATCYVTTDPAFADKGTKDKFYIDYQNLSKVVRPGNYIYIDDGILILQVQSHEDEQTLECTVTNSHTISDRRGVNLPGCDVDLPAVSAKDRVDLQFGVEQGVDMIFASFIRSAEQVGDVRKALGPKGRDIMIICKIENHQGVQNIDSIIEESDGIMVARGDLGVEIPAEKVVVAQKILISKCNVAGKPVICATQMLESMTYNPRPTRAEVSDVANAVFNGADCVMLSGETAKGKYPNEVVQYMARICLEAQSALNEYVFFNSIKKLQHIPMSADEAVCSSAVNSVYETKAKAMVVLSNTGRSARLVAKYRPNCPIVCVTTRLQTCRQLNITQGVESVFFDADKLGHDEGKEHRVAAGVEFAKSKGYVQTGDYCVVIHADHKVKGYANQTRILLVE
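In 50 mM imidazole pH 7.2 with 7 mM MgCl2, LmPK (0.1 nM) turned over PEP (0.5 mM) and ADP (0.1 mM) for 1 h at room temperature. Luciferase read-out of ATP.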
Giardia FBPA inh-1: Giardia lamblia aldolase inhibition. A8B2U2. purified Giardia FBPA. Potency, µM (highest dose often 59.6 µM), most hits filed as inhibitors. 290,000 tested, 0.71% active; also: nearly all actives have a fitted effect of over 55% in size
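40 nM FBPA preincubated 10 min at RT with compound (up to 57.5 uM final), then substrate plus GAPDH/TPI/NAD/arsenate coupling and diaphorase/resazurin added. Fluorescence read after 20 min at RT, 525/598 nm.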
NS1 inh: blocks influenza NS1 protein function; 270,000 tested, 0.4% active; Potency, µM (doses to about 46.1 µM); AID 2326; calls by dose curve; also: actives are rising curves; nearly all actives have a fitted effect of over 50% in size
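OD600 was taken as the measure of yeast growth restored by compound in an NS1-expressing S. cerevisiae strain. Cells had been washed out of glucose medium and diluted 1:100 into galactose -URA medium, pH 6.0.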
CHX counter: affects cycloheximide protein synthesis inhibition readout, counter-screen. max response, %. cell reporter, cycloheximide protein synthesis inhibition counterscreen. AID 2314. 300,000 tested, 12% active; in the data active = max response mostly above about 13%, no sharp cut-off; inactive = mostly below about 14%; also: read at 38.3 µM for the half of the compounds with a filed dose
Giardia growth: Giardia lamblia growth inhibition; shares compounds with Giardia FBPA inh-1; Giardia lamblia trophozoite growth inhibition; Potency, µM (highest dose often 57.5 µM), most hits filed as inhibitors; 1,500 tested, 5% active;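 also: trophozoites exposed to compound for 48 h at 37 °C; nearly all actives have a fitted effect of over 70% in size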
Mammal cell tox: toxic to mammalian cells in Giardia aldolase counter-screen | shares compounds with Giardia FBPA inh-1 | mammalian cell viability counter-screen, qHTS | Potency, µM (titrated, usually from 57.5 µM), hits mostly inhibitors | 1,500 tested, 4% active;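 also: Chinese hamster ovary cells used as mammalian cytotoxicity surrogate; viability measured as cellular ATP by luminescence; compound exposure lasted 48 h before reading; nearly all actives have a fitted effect of over 60% in size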
Giardia FBPA inh-2: confirmation of Giardia fructose-bisphosphate aldolase inhibitors. 1,500 tested, 5% active. Potency, µM (top dose mostly 57.5 µM), actives largely listed as inhibitors. shares compounds with Giardia FBPA inh-1. purified Giardia aldolase enzyme activity, qHTS. AID 2787; also: nearly all actives have a fitted effect of over 45% in size
Rabbit FBPA inh: blocks rabbit muscle aldolase in Giardia aldolase selectivity test; shares compounds with Giardia FBPA inh-1; Potency, µM (series often up to 57.5 µM), usual class: inhibitors; 1,500 tested, 4% active; Rabbit muscle FBPA enzyme inhibition, selectivity counter-screen; also: nearly all actives have a fitted effect of over 60% in size
GAPDH counter: counter-screen for Giardia aldolase inhibitors: GAPDH coupling enzyme | GAPDH coupling enzyme counterscreen, biochemical, qHTS | shares compounds with Giardia FBPA inh-1 | Potency, µM (titrated, usually from 57.5 µM), usual class: inhibitors | AID 2795 | 1,500 tested, 6% active; also: nearly all actives have a fitted effect of over 55% in size
Large screens that a line does not name were inactive (follow-up assays come after a bar, where shown); ! = repeats disagree; [ ] = dose if it differs, or a comment. Unless noted, calls follow the shape of the dose curve; as a rule, active = well fitted curve in the direction sought with a large enough effect; inconclusive = small, poorly fitted or top-dose-only effect, or another doubt; inactive = no such curve, though single readings can be large; an effect the other way counts as inactive or inconclusive.

O=C1CS/C(=N/N=C2C3CC4CC(C3)CC2C4)N1	none
CN(C)S(=O)(=O)c1ccc(C(=O)Nc2nnc(-c3cccs3)o2)cc1	Giardia FBPA inh-1 18µM, CHX counter 19 (no result: NS1 inh) | Giardia growth 14µM | Mammal cell tox inactive | Giardia FBPA inh-2 inactive | Rabbit FBPA inh inactive | GAPDH counter inactive
CC(=O)OCC12COC3c4ccccc4OC(C)(CC1C)C3C2C (centres undefined)	none (no result: NS1 inh)
O/N=C1/CCc2nonc2/C1=N/O	Giardia FBPA inh-1 15.8µM | Giardia growth 8.91µM | Mammal cell tox inactive | Giardia FBPA inh-2 inactive | Rabbit FBPA inh inactive | GAPDH counter inactive
O=C(CCCN1C(=O)/C(=C/c2ccco2)SC1=S)Nc1cccc(C(=O)O)c1	Giardia FBPA inh-1 16µM | Giardia growth inactive[10.4 µM] | Mammal cell tox inactive | Giardia FBPA inh-2 inactive | Rabbit FBPA inh inactive | GAPDH counter inactive
COc1ccc(CCNC(=O)CNCC2CCCO2)cc1OC (centres undefined)	Giardia FBPA inh-1 15.8µM | Giardia growth inactive | Mammal cell tox inactive | Giardia FBPA inh-2 inactive | Rabbit FBPA inh inactive | GAPDH counter inactive
CCOc1ccccc1NC(=O)C(CC)Sc1nc2ccncc2[nH]1 (centres undefined)	Giardia FBPA inh-1 14.1µM | Giardia growth inactive[10.4 µM] | Mammal cell tox inactive | Giardia FBPA inh-2 inactive | Rabbit FBPA inh inactive | GAPDH counter inactive
C[C@H](NC(=O)[C@H]1N2C(=O)c3ccccc3C2SC1(C)C)C(=O)N1CCCCC1 (some centres undefined)	Giardia FBPA inh-1 20µM | Giardia growth inactive | Mammal cell tox inactive | Giardia FBPA inh-2 inactive | Rabbit FBPA inh inactive | GAPDH counter inconclusive
Cc1oc(-c2ccccc2Cl)nc1CS(=O)CC(=O)NCc1cccs1 (centres undefined)	none
Cn1ccnc1P(=S)(c1nccn1C)N1CCOCC1	none
COc1ccc(Cc2n[nH]c(=S)n2C)cc1Br	Giardia FBPA inh-1 inconclusive
CCC1Oc2ccccc2N(CC(=O)NCCN2CCc3ccccc3C2)C1=O (centres undefined)	Giardia FBPA inh-1 16µM | Giardia growth inactive | Mammal cell tox inactive | Giardia FBPA inh-2 inactive | Rabbit FBPA inh inactive | GAPDH counter inactive
COCCCOc1ccnc(CS(=O)c2nc3ccccc3[nH]2)c1C (centres undefined)	Shiga inhibitor 48, Giardia FBPA inh-1 2µM!, CHX counter 44 | Giardia growth inconclusive | Mammal cell tox inactive | Giardia FBPA inh-2 inactive | Rabbit FBPA inh inactive | GAPDH counter inactive
CCN(C(=O)c1cc(S(=O)(=O)N2CCOCC2)cn1C)c1cccc(C)c1	Giardia FBPA inh-1 13µM | Giardia growth inactive | Mammal cell tox inactive | Giardia FBPA inh-2 inactive | Rabbit FBPA inh inactive | GAPDH counter inactive
NC(N)=NS(=O)(=O)c1ccc(NC(=S)NC(=O)c2ccncc2)cc1	Giardia FBPA inh-1 11µM | Giardia growth inactive[10.4 µM] | Mammal cell tox inactive | Giardia FBPA inh-2 inactive | Rabbit FBPA inh inactive | GAPDH counter inactive
CC(=O)Nc1nc(-c2ccc(Cl)cc2)nc(C)c1C(C)=O	Shiga inhibitor 18, Giardia FBPA inh-1 7.1µM, NS1 inh inconclusive, CHX counter 21 | Giardia growth inactive[10.4 µM] | Mammal cell tox inactive | Giardia FBPA inh-2 inactive | Rabbit FBPA inh inactive | GAPDH counter inactive
[NH-]c1ncnc2c1N=C[N+]2=CC=CCO	Giardia FBPA inh-1 8.91µM | Giardia growth inactive | Mammal cell tox inactive | Giardia FBPA inh-2 inactive | Rabbit FBPA inh inactive | GAPDH counter inactive
Cc1ccc(N(CC(=O)NCc2ccc(F)cc2)C(=O)c2snc(C(N)=O)c2N)cc1C	none
CC(C)c1cccc(OCCCCN(C)C)c1	Giardia FBPA inh-1 15.8µM (no result: NS1 inh) | Giardia growth inconclusive | Mammal cell tox inactive | Giardia FBPA inh-2 inactive | Rabbit FBPA inh inactive | GAPDH counter inactive
